For eight compounds, Percent Effect results are on record in ChEMBL document CHEMBL3988442, “University of Dundee, Small-Polar-MMV Screening Library” (2021).

The structures appear in SMILES notation. For some of these results: Measured potencies and affinities stand elsewhere.

Holding throughout (design): scale not given: direction of the effect not stated beside the values
Experiment [1] concerns the target Protein translocase subunit SecA (Escherichia coli (strain K12)) (UniProt P10408). The experiment in a line: Assay to Identify E. coli SecA ATPase Inhibitors. Conditions: 30 µM. Type of experiment: functional.
Experiment [2] deals with T1, Ubiquitin-activating enzyme e1, putative (Leishmania donovani (strain BPK282A1)) (UniProt E9BSI1).
T1 sequence (whole entry): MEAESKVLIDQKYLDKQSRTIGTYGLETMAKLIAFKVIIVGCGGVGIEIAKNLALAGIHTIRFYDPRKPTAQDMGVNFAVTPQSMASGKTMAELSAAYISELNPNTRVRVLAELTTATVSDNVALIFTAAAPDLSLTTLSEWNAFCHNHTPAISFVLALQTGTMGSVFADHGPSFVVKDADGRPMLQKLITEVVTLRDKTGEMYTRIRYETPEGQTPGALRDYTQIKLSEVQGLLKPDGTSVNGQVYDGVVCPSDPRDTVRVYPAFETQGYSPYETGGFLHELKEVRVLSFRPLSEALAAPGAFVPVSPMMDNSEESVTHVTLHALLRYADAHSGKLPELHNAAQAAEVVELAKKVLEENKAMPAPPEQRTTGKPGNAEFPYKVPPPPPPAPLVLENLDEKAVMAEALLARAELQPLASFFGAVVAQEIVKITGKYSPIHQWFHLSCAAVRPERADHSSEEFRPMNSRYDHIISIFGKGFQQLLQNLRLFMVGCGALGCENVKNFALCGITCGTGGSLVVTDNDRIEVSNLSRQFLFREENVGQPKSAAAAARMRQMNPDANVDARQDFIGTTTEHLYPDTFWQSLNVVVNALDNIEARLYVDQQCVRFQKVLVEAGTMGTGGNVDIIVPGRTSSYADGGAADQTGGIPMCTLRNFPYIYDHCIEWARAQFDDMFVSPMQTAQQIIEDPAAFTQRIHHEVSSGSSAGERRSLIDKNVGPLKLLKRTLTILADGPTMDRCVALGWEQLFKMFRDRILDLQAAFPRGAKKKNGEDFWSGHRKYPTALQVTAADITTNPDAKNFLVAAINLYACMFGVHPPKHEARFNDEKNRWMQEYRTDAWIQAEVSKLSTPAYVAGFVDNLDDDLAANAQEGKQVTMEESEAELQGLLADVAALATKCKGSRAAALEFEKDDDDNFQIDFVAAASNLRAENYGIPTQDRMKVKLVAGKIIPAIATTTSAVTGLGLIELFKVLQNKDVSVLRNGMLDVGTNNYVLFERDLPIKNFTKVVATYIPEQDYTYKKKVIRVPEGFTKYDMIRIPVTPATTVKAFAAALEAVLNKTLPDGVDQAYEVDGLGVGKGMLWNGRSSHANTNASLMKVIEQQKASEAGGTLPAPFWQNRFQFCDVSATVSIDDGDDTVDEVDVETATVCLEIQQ
The experiment in a line: Leishmania donovani Ubiquitin Activating Enzyme (LdE1). Type of experiment: functional. As to conditions: 30 µM.

Experiment [3] deals with AMP-activated protein kinase, AMPK (Homo sapiens) (UniProt P54646+O43741+P54619+Q9UGJ0+Q9Y478+Q13131+Q9UGI9). Nature of the experiment: AMP-dependent Kinase enzyme assay. An in vitro enzyme assay that detects ADP turnover that is directly proportional to AMPK activity. This uses naive AMPK that is activated during the assay with MK-8722. The format is functional. Conditions: 30 µM.

Experiment [4] addresses Sialic acid-binding Ig-like lectin 9 (Homo sapiens) (UniProt Q9Y336). The experiment in a line: Hs-Siglec9 ALPHAscreen SOP 20170721. As to conditions: 10 µM. In general terms: In Alpha technology, singlet oxygen from a donor bead excites a nearby acceptor bead.
The test system of the next experiment is Trypanosoma cruzi. Nature of the experiment: Trypanosoma cruzi phosphomannomutase and mannose-1-phosphate guanylyltransferase assay. The format is functional. Conditions: 10 µM.
For experiment [5], the target named is T2, Arginase-2, mitochondrial (Homo sapiens) (UniProt P78540).
T2 sequence (whole entry): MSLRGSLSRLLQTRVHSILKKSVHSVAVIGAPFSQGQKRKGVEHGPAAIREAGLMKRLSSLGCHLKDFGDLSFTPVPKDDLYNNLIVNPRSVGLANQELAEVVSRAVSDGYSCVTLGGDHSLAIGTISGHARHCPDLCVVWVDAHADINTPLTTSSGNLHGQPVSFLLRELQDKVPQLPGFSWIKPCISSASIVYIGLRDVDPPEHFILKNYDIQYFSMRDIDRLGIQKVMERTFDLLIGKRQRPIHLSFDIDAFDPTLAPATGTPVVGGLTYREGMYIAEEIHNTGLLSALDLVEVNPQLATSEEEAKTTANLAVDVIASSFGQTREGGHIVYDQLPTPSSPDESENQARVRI
Nature of the experiment: in vitro enzyme assay to detect the production of urea directly proportional to the activity of Arginase II. Also: in the data most compounds retested in dose-response had high values. The format is functional. As to conditions: 33.3 µM.

Experiment [6] has as its target T3, Proteasome subunit beta (Trypanosoma cruzi) (UniProt O96673).
T3 sequence (whole entry): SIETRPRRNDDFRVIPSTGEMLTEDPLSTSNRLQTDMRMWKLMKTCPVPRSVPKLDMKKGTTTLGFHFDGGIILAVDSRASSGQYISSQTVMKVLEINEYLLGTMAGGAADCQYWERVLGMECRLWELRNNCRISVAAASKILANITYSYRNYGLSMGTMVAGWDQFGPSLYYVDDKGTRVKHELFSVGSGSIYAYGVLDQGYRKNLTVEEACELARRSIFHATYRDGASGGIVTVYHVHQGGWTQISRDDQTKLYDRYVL
Nature of the experiment: Trypanosoma cruzi proteasome chymotrypsin-like activity (TcProtChymo) assay. Also: in the data most compounds retested in dose-response had high values. Type of experiment: functional. Conditions: 9.37 µM.

The species named for another experiment is Homo sapiens. The experiment in a line: To identify inhibition of the IFN signalling (Jak-Stat) pathway via expression of an eGFP reporter gene under the control of an IFN-stimulated response element (ISRE) containing MxA promoter. The format is functional. As to conditions: 30 µM. For orientation: In a reporter assay the amount or activity of a reporter protein is the signal.

For experiment [7], the target named is T4, Tyrosyl-tRNA synthetase, putative (Trypanosoma cruzi (strain CL Brener)) (UniProt Q4DSP6).
T4 sequence (whole entry): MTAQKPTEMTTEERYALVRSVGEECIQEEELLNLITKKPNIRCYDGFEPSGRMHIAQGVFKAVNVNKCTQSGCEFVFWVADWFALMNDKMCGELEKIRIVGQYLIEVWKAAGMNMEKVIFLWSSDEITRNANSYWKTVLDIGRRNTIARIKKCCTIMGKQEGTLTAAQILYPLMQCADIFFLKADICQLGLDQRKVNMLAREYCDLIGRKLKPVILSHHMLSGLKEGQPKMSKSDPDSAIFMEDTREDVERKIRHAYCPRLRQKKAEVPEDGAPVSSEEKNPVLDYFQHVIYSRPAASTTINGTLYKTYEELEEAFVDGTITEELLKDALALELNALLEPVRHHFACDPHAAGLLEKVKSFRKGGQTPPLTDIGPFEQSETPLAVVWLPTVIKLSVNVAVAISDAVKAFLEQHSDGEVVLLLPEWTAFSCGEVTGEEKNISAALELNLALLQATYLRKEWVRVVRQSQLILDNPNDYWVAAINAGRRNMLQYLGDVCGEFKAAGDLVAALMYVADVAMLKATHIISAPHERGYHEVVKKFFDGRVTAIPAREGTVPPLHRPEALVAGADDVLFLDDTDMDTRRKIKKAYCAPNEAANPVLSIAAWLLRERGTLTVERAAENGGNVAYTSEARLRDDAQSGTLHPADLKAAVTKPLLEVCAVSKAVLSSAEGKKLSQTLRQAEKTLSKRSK
The experiment in a line: Trypanosoma cruzi tyrosyl tRNA synthetase (TcYRS) _High Tyrosine SOP. Also: in the data most compounds retested in dose-response had high values. The format is functional. Conditions: 30 µM.

Experiment [8] has as its target T4, Tyrosyl-tRNA synthetase, putative (Trypanosoma cruzi (strain CL Brener)). Nature of the experiment: Trypanosoma cruzi tyrosyl tRNA synthetase (TcYRS) SOP. The format is functional. Conditions: 30 µM.
In experiment [9] the target is Chromo domain-containing protein 1 (Saccharomyces cerevisiae (strain ATCC 204508 / S288c) (Baker's yeast)) (UniProt P32657). Nature of the experiment: ScCHD-1 Enzyme Inhibition Assay. Also: in the data most compounds retested in dose-response had high values. Type of experiment: functional. As to conditions: 30 µM.
Sequence of Chromo domain-containing protein 1 (Saccharomyces cerevisiae (strain ATCC 204508 / S288c) (Baker's yeast)) (P32657 whole entry, the tested form may be a part): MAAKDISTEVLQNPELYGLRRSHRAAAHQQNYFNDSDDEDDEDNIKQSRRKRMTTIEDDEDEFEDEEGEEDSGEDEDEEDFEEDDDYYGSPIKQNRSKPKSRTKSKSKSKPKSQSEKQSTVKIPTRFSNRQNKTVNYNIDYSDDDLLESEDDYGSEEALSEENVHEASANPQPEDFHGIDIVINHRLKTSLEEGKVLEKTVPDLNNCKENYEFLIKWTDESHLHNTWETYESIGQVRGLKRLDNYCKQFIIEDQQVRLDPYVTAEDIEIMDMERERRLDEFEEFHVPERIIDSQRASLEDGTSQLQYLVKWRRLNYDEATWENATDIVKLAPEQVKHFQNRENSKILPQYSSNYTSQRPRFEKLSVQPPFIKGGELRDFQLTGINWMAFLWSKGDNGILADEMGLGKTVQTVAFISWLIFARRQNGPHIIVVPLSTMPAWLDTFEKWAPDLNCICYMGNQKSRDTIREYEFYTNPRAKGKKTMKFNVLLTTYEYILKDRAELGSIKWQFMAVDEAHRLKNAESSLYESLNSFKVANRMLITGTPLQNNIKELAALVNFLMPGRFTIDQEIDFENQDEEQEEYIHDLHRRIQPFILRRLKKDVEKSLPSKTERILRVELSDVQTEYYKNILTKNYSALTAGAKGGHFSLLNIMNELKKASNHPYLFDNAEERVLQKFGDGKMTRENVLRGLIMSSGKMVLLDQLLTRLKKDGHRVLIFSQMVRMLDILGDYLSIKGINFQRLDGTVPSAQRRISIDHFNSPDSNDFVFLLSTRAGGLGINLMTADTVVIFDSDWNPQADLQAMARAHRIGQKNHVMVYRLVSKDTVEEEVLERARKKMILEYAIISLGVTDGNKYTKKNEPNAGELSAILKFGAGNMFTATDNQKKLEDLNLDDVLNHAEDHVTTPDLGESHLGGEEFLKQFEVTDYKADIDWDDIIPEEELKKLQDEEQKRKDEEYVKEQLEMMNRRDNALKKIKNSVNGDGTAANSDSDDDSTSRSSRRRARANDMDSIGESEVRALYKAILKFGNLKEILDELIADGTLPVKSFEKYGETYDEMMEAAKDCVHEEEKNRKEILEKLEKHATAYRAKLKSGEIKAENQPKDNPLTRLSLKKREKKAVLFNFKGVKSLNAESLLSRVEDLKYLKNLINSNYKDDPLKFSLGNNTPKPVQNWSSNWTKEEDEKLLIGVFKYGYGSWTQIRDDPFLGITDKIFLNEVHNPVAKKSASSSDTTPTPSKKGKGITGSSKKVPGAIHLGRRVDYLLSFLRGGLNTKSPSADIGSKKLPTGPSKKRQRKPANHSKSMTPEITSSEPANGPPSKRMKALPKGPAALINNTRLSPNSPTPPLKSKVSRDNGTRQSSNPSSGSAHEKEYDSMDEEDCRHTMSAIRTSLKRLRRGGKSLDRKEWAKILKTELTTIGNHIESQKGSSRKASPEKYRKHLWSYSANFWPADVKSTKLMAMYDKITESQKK

Sequence of Protein translocase subunit SecA (Escherichia coli (strain K12)) (P10408 whole entry): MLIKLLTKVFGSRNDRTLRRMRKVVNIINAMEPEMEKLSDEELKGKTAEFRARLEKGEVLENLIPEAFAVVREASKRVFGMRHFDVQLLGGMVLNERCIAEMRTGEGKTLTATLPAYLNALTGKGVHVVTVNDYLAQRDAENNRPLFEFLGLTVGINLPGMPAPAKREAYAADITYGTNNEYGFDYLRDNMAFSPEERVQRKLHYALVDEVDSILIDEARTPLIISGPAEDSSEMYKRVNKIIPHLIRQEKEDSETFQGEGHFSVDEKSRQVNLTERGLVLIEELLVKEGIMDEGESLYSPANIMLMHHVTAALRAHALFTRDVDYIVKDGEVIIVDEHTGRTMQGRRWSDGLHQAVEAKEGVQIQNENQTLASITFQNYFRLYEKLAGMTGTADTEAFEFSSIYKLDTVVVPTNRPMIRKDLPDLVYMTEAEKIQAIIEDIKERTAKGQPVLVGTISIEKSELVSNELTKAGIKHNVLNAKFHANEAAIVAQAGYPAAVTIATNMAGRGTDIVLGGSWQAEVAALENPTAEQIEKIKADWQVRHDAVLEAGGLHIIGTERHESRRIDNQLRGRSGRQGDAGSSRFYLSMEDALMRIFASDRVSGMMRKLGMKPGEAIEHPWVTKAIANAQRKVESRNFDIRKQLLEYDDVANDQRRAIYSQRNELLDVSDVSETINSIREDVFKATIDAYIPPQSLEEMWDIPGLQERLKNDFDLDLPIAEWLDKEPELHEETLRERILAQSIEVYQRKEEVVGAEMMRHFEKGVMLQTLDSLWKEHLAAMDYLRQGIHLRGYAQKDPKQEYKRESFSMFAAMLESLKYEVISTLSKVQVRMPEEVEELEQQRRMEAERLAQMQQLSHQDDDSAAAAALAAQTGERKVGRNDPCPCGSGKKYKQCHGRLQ
Sequence of Sialic acid-binding Ig-like lectin 9 (Homo sapiens) (Q9Y336 whole entry): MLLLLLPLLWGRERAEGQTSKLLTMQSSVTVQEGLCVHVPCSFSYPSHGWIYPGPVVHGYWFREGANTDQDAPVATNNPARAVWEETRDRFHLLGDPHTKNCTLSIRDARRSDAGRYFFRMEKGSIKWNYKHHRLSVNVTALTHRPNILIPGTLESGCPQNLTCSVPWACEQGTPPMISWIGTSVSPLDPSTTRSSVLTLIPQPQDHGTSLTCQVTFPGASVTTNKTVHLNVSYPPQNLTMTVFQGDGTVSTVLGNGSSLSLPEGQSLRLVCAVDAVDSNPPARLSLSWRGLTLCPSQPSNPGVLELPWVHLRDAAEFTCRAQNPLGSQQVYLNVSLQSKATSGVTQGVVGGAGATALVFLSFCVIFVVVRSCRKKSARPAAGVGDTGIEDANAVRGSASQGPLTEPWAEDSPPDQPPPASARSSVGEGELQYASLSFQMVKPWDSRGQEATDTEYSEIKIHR

On to `CN1CCCC(c2cccc(Cc3ccccc3Cl)n2)C1` (stereo not drawn), for which the Percent Effect in [1] is -3.49%; in experiment [2], -4.05%; in [3], 7.5%; in experiment [4], 3.2%; with Trypanosoma cruzi, 1.38%; in experiment [5], -3.48%. In addition, the Percent Effect in [6] was 1.72%; in the experiment listed under Homo sapiens it was 5.26%; in [7], 2.15%; in [8], 1.3%; in experiment [9], -7.93%.
In the case of `CN(Cc1nc(N)c2ccccc2n1)C1CCCN(c2cccnn2)C1` (stereo not drawn), the Percent Effect in [1] was -4.12%; in [2], -5.2%; in experiment [3], -10.2%; in experiment [4], 5.86%; with Trypanosoma cruzi, 7.49%; in experiment [5], -1.07%. Moreover, the Percent Effect in [6] was 13.3%; in the experiment listed under Homo sapiens it was -0.131%; in [7], 9.71%; in [8], 14.6%; in [9] it was -9.67%.
As for `COc1ccc(S(=O)(=O)N2CCCC3(CCCN3S(C)(=O)=O)C2)cc1` (stereo not drawn), the Percent Effect in experiment [1] is -2.95%; in experiment [2] it was 10.8%; in experiment [3], -2.61%; in [4] it was -2.37%; with Trypanosoma cruzi, -8.31%; in experiment [5], -2.73%. In addition, the Percent Effect in experiment [6] is 12.3%; in the experiment listed under Homo sapiens, 7.81%; in experiment [7], 0%; in experiment [8], 8.64%; in experiment [9], -3.67%.
As for `COc1ccc(Cl)cc1C(=O)N1CCCC(n2nc(C)nc2C)C1` (stereo not drawn), the Percent Effect is -3.26% in experiment [1]; 0% in experiment [2]; 9.49% in experiment [3]; -8.91% in experiment [4]; -6.33% with Trypanosoma cruzi; -3.8% in experiment [5]. The Percent Effect in [6] was -4.5%; in the experiment filed under Homo sapiens, 16.6%; in [7], -2.46%; in experiment [8], -3.8%; in experiment [9], 2.53%.
As to `COCCn1ccc(NC(=O)Nc2cccnc2)n1`, the Percent Effect was -2.55% in experiment [1]; 0% in [2]; 3.19% in experiment [3]; 3.76% in experiment [4]; 2.82% in the experiment on Trypanosoma cruzi; -7.1% in experiment [5]. Further, the Percent Effect in experiment [6] was 15.6%; in the experiment filed under Homo sapiens it was 21.2%; in experiment [7], 3.19%; in [8] it was 7.79%; in experiment [9], -6.3%.
Take `Cc1nn(C)c(C)c1C1COCCN1c1ncnc2sccc12` (stereo not drawn): the Percent Effect was -2.31% in [1]; -2.67% in experiment [2]; -0.892% in experiment [3]; -4.05% in experiment [4]; -0.487% in the experiment with Trypanosoma cruzi; -2.08% in experiment [5]. Besides, the Percent Effect in experiment [6] is 10.1%; in the experiment filed under Homo sapiens, 31.3%; in experiment [7], 1.64%; in experiment [8], 3.7%; in experiment [9], -1.49%.
On to `COCCN(Cc1ccoc1)C(=O)c1c(F)cccc1Cl`, for which the Percent Effect in experiment [1] was -4.43%; in [2], 5.2%; in experiment [3], 10.7%; in experiment [4], 9.59%; in the experiment with Trypanosoma cruzi, -5.62%; in experiment [5] it was 5.81%. Also, the Percent Effect is 2.44% in [6]; -5.55% in the experiment listed under Homo sapiens; 3.17% in experiment [7]; 11.5% in experiment [8]; -5.12% in [9].
On to `Cc1cc(C)c(CNC(=O)NCC2CCCO2)c(=O)[nH]1` (stereo not drawn), for which the Percent Effect in experiment [1] is -9.94%; in experiment [2], 2.63%; in experiment [3], 3.27%; in [4], 0.242%; in the experiment with Trypanosoma cruzi, -5.64%; in experiment [5], -2.3%. The Percent Effect is -2.17% in experiment [6]; 19.5% in the experiment listed under Homo sapiens; -3.43% in [7]; -2.44% in [8]; 2.35% in experiment [9].
